We go through 6 compounds from ChEMBL document CHEMBL1961873, “Compounds: GSK PKIS; Assays: Nanosyn kinase panel” (2012).

The structures appear in SMILES notation.

Experiment [1] addresses Mast/stem cell growth factor receptor Kit (Homo sapiens) (UniProt P10721). Particulars: at 1 µM.
The subject of experiment [2] is Mast/stem cell growth factor receptor Kit (Homo sapiens), P10721 [D816V]. Particulars: at 0.1 µM.
The test system is the same in experiment [3]. Particulars: at 1 µM.
The test system of experiment [4] is Mast/stem cell growth factor receptor Kit (Homo sapiens), P10721 [T670I]. The settings on record: at 0.1 µM.
Mast/stem cell growth factor receptor Kit (Homo sapiens), P10721 [T670I], sequence (P10721 whole entry T670I): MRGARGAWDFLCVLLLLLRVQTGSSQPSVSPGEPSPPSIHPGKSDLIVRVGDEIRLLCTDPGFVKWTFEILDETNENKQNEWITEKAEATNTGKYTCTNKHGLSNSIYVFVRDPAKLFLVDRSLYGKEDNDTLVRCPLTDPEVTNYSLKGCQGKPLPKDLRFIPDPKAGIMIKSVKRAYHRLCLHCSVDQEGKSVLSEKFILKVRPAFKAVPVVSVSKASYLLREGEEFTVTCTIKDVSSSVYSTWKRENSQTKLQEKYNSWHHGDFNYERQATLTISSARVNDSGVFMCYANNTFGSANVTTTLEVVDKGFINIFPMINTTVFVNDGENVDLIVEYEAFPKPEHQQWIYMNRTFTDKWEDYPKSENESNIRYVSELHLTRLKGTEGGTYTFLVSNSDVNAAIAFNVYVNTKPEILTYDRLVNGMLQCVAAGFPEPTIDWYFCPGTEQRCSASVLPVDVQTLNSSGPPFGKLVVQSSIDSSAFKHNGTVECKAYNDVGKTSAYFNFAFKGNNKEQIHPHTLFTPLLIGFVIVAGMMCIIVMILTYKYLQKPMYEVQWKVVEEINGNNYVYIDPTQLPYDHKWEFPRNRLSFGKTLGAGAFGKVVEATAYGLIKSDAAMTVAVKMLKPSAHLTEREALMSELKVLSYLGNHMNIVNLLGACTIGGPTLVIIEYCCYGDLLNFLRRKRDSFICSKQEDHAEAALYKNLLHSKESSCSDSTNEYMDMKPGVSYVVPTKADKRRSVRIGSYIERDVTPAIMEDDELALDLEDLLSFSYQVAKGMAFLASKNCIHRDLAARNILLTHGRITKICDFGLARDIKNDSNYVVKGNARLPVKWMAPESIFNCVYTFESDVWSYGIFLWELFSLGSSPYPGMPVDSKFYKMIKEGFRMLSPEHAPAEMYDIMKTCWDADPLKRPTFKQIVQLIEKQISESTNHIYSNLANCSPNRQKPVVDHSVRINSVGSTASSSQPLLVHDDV
Experiment [5] has the same test system. Particulars: at 1 µM.
The subject of experiment [6] is Mast/stem cell growth factor receptor Kit (Homo sapiens), P10721 [V560G]. Particulars: at 0.1 µM.
Experiment [7] shares this test system. Particulars: at 1 µM.
The target of experiment [8] is Tyrosine-protein kinase Lck (Homo sapiens) (UniProt P06239). The settings on record: at 0.1 µM.
Tyrosine-protein kinase Lck (Homo sapiens), sequence (P06239 2-509 limits assumed): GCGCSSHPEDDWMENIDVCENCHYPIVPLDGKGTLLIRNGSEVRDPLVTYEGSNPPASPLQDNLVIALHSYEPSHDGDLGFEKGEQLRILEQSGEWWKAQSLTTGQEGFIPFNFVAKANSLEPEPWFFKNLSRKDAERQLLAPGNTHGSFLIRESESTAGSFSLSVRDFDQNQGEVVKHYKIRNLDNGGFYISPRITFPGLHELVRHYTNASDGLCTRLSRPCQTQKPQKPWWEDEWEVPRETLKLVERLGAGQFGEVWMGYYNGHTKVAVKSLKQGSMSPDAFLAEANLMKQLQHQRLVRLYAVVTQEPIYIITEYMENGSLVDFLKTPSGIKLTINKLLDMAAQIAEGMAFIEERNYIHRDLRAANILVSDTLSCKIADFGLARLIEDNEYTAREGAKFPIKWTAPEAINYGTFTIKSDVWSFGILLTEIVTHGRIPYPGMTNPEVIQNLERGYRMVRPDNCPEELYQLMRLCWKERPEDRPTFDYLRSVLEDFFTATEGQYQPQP
Experiment [9] shares this target. The settings on record: at 1 µM.
For experiment [10], the target named is Leukocyte tyrosine kinase receptor (Homo sapiens) (UniProt P29376). The settings on record: at 0.1 µM.
Leukocyte tyrosine kinase receptor (Homo sapiens), sequence (P29376 whole entry): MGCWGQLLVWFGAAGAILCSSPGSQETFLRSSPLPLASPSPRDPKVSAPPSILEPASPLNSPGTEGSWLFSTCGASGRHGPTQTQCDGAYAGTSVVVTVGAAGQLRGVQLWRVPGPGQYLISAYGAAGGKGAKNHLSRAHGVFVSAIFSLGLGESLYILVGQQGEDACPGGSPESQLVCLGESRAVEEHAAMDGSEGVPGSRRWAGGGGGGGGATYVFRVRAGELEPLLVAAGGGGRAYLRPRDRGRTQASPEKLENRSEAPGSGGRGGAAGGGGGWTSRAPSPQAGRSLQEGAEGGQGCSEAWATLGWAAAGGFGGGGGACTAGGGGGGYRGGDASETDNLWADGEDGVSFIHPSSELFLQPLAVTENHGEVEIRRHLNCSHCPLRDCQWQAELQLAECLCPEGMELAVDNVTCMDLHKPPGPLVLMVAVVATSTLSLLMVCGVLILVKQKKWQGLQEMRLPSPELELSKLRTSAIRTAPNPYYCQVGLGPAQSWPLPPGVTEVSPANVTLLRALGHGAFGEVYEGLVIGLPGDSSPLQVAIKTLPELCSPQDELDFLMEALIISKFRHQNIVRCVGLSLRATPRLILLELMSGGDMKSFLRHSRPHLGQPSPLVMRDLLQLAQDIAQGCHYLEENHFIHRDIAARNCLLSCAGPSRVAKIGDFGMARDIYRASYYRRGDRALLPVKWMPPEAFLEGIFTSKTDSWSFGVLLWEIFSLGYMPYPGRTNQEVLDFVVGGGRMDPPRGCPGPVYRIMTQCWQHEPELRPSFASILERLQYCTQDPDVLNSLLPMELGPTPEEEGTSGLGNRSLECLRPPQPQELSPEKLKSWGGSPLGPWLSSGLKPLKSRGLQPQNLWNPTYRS
Experiment [11] shares this target. The settings on record: at 1 µM.
Experiment [12] has as its target Tyrosine-protein kinase Lyn (Homo sapiens) (UniProt P07948). The settings on record: at 0.1 µM.
The target is the same in experiment [13]. Particulars: at 1 µM.
Experiment [14] shares this target. The settings on record: at 0.1 µM. The source holds these as a separate data set.
Experiment [15] shares this target. Particulars: at 1 µM. This is another data set of the same source.
In experiment [16] the target is T1, Tyrosine-protein kinase Mer (Homo sapiens) (UniProt Q12866).
T1 sequence (whole entry): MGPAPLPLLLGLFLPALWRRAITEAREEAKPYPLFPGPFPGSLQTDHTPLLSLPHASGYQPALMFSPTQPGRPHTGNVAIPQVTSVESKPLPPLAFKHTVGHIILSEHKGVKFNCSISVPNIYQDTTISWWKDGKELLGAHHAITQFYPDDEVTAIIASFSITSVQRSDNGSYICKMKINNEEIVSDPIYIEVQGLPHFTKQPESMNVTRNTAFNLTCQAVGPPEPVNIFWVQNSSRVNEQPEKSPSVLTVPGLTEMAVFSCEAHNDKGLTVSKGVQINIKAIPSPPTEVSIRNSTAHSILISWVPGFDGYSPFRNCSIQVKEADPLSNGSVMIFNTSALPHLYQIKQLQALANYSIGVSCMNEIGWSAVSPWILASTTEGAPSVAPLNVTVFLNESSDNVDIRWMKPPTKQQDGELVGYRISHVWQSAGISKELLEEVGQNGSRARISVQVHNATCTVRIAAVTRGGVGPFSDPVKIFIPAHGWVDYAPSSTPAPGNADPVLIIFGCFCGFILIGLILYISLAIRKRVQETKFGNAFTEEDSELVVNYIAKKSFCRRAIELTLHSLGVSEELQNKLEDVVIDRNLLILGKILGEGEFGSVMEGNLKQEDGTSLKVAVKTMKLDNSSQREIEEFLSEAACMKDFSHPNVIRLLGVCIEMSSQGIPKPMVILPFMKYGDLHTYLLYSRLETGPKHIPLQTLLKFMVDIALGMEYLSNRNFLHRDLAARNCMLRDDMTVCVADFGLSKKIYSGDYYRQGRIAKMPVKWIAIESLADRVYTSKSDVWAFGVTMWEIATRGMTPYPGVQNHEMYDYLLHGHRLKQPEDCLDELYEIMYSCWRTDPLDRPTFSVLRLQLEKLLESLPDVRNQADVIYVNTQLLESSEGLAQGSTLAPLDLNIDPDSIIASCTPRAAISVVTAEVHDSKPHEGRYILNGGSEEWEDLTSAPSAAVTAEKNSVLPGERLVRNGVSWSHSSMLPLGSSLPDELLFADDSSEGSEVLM
Particulars: at 0.1 µM.

The target in experiment [17] is T1, Tyrosine-protein kinase Mer (Homo sapiens). Particulars: at 1 µM.
Experiment [18] addresses Hepatocyte growth factor receptor (Homo sapiens) (UniProt P08581). Particulars: at 0.1 µM.
The target is the same in experiment [19]. The settings on record: at 1 µM.
Experiment [20] deals with T2, Muscle, skeletal receptor tyrosine-protein kinase (Homo sapiens) (UniProt O15146).
T2 sequence (whole entry): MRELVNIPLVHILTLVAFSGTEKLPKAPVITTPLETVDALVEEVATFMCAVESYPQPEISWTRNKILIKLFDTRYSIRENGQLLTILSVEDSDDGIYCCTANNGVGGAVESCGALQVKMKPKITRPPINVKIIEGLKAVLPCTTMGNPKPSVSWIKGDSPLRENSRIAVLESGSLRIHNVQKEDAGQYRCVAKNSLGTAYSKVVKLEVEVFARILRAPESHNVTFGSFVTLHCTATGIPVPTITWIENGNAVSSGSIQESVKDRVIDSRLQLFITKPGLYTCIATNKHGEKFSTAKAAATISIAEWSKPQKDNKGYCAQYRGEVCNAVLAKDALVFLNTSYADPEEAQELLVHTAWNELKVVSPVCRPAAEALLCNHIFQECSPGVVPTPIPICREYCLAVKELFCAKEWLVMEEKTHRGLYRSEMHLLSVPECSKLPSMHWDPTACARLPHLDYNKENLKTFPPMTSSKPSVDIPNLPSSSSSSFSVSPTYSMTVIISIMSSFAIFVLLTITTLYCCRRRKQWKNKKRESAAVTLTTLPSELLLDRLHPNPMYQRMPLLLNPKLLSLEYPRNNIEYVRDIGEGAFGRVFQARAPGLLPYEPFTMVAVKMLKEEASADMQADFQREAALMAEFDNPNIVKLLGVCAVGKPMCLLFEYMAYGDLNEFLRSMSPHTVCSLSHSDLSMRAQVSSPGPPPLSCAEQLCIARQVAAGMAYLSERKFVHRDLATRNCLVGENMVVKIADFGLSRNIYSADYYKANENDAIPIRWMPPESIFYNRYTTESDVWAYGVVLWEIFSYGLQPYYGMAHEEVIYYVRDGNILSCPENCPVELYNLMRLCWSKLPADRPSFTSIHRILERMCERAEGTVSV
Particulars: at 0.1 µM.

Hepatocyte growth factor receptor (Homo sapiens), sequence (P08581 whole entry): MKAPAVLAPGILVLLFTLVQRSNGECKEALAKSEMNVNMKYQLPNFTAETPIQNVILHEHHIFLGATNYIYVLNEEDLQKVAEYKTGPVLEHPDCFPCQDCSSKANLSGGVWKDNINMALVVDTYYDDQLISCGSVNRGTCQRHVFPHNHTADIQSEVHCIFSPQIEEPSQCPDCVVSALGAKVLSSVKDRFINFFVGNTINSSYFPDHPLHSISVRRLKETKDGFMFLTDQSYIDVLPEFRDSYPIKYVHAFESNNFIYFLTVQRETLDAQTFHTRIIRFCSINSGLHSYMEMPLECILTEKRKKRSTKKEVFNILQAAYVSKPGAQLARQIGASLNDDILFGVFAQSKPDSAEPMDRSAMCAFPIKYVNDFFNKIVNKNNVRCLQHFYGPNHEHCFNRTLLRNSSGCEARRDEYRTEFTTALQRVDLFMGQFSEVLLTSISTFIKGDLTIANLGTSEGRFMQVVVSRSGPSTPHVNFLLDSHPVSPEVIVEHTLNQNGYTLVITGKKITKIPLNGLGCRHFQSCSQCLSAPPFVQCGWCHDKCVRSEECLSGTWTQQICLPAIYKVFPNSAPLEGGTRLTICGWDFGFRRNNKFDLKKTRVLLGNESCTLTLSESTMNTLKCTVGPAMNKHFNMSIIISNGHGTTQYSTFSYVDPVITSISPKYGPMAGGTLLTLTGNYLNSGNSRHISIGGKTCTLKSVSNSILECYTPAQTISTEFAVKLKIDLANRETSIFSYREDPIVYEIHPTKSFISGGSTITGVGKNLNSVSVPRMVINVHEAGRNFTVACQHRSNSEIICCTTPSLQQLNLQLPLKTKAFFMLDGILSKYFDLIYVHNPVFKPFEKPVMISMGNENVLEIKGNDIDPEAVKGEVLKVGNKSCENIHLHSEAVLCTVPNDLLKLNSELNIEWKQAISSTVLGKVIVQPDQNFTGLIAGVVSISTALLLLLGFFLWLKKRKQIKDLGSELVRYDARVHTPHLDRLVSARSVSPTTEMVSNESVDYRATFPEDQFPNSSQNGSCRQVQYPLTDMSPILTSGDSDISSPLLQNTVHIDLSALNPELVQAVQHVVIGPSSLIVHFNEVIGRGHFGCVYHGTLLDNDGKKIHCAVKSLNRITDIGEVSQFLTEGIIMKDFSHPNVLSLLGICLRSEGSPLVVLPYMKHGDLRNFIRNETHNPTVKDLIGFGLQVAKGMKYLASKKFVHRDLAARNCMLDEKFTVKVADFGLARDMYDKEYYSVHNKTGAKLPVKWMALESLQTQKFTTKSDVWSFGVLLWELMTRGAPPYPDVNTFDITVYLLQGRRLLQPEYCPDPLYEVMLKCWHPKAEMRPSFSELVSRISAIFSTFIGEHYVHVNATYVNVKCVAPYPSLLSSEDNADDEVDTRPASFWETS
Mast/stem cell growth factor receptor Kit (Homo sapiens), sequence (P10721 whole entry): as the sequence (P10721 whole entry T670I) above, with I670T counted along it
Mast/stem cell growth factor receptor Kit (Homo sapiens), P10721 [V560G], sequence (P10721 whole entry V560G): as the sequence (P10721 whole entry T670I) above, with V560G, I670T counted along it
Tyrosine-protein kinase Lyn (Homo sapiens), sequence (P07948 2-512 limits assumed): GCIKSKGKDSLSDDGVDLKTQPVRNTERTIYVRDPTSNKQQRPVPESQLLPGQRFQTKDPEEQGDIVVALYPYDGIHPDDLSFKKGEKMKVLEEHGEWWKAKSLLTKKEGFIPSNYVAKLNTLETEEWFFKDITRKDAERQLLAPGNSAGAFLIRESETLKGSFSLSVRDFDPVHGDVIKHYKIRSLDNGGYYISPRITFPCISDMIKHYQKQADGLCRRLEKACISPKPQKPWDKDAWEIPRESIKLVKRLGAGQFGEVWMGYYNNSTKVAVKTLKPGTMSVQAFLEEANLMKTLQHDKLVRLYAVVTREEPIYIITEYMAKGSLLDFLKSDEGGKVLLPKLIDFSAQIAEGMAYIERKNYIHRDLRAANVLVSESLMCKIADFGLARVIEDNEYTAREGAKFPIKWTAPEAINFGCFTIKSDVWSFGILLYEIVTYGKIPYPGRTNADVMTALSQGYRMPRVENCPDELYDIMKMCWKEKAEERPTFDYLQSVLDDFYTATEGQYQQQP
Mast/stem cell growth factor receptor Kit (Homo sapiens), P10721 [D816V], sequence (P10721 whole entry D816V): as the sequence (P10721 whole entry T670I) above, with I670T, D816V counted along it

Consider `COc1cc2ncn(-c3cc(OCc4cccs4)c(C(N)=O)s3)c2cc1OC`, for which the inhibition in [1] is 11.7%; in experiment [2] it was -0.06%; in experiment [3] it was 3.94%; in experiment [4], 1.45%; in [5] it was 7.04%; in experiment [6], 1.25%. The inhibition in experiment [7] is 4.05%; in experiment [8], -0.61%; in [9] it was 13.8%; in [10], 1.76%; in [11], 7.14%; in experiment [12], 4.29%. The inhibition in [13] stood at 22.6%; in experiment [14], 2.41%; in experiment [15] it was 19.3%; in [16] it was 3.4%; in [17], 10.7%; in experiment [18], 8.19%. Further, the inhibition worked out at 13.4% in experiment [19] and 4.86% in [20].
`CN(C)CCCNc1nccc(-c2c(-c3ccc(F)cc3)nn3cc(C(F)(F)F)ccc23)n1`: the inhibition in experiment [1] was 2.1%; in experiment [2], 1.94%; in experiment [3], -0.31%; in experiment [4], 0.09%; in experiment [5] it was 0.14%; in experiment [6], 6.47%. The inhibition is 4.04% in [7]; -2.05% in [8]; 3.17% in [9]; 1.9% in experiment [10]; 1.19% in experiment [11]; 1.87% in experiment [12]. Besides, the inhibition was 6.57% in experiment [13]; 0.99% in experiment [14]; 5.88% in experiment [15]; 1.56% in experiment [16]; 5.87% in experiment [17]; 3.45% in experiment [18]. For the same compound, the inhibition in experiment [19] amounted to 10.6%; in [20], 10.1%.
For the compound `CN1CCN(CCCNc2nc3ccc(Oc4ccc(NC(=O)Nc5cc(C(F)(F)F)ccc5F)cc4)cc3[nH]2)CC1`, the inhibition in experiment [1] was 91.9%; in experiment [2] it was -2.19%; in experiment [3], 0.02%; in [4] it was 11.5%; in [5] it was 70.1%; in [6], 31.6%. Besides, the inhibition in experiment [7] is 76.6%; in experiment [8], -1.91%; in experiment [9], 7.95%; in experiment [10] it was -0.24%; in experiment [11], -0.03%; in [12], 1.76%. Further, the inhibition is 13.2% in [13]; 0.61% in experiment [14]; 9.37% in [15]; 2.04% in experiment [16]; 6.67% in experiment [17]; 5.66% in experiment [18]. Also, the inhibition in [19] came to 8.95%; in experiment [20], 15%.
On to `NC(=O)c1ccc(Oc2nccc(-c3c(-c4ccc(F)cc4)ncn3C3CCNCC3)n2)cc1`, for which the inhibition in experiment [1] is 6.05%; in experiment [2] it was 4.42%; in experiment [3], 4.25%; in experiment [4], 1.23%; in experiment [5] it was 1.77%; in [6] it was -1.86%. The inhibition came out at 0.03% in [7]; 5.07% in experiment [8]; 4.88% in experiment [9]; 4.02% in experiment [10]; 4.14% in [11]; 4.17% in [12]. Further, the inhibition is 5.34% in [13]; 1.86% in experiment [14]; 4.92% in experiment [15]; 3.18% in [16]; 6.79% in [17]; 13.2% in [18]. Also, the inhibition in experiment [19] was 8.14%; in [20] it was 3.97%.
Turning to `O=C1NC(=O)C(c2cccc(Cl)c2)=C1Nc1ccc(Cl)c(C(=O)O)c1`, the inhibition in [1] came out at 5.28%; in experiment [2], 1.8%; in experiment [3] it was 5.8%; in experiment [4] it was 2.83%; in experiment [5], 4.22%; in experiment [6] it was 1%. In addition, the inhibition turned out to be 6.94% in [7]; 1.82% in [8]; 0.84% in [9]; 2.51% in experiment [10]; 2.96% in [11]; 3.89% in [12]. In addition, the inhibition in [13] is 4.02%; in [14], 2.44%; in experiment [15], 3.42%; in [16], 1.12%; in [17], -0.64%; in experiment [18], 1.38%. Further, the inhibition was found to be 3.65% in experiment [19] and 2.04% in experiment [20].
Take `c1ccc(-c2n[nH]cc2-c2ccnc(-c3ccc(OCCN4CCOCC4)cc3)c2)nc1`: the inhibition in experiment [1] was 2.31%; in [2], -0.77%; in [3], 8.41%; in experiment [4], -3%; in experiment [5], -2.32%; in experiment [6] it was 7.8%. Besides, the inhibition is 10.4% in experiment [7]; 1.7% in [8]; 9.5% in experiment [9]; -0.05% in experiment [10]; -0.95% in [11]; 1.31% in experiment [12]. Also, the inhibition in experiment [13] was found to be 10.2%; in experiment [14], 1.54%; in [15] it was 7.34%; in experiment [16] it was 5.12%; in experiment [17], 5.39%; in [18], 7.49%. Further, the inhibition in [19] was determined as 5.59%; in experiment [20], 6.97%.

As a reminder, the inhibition is the drop in the measured response relative to a control, in per cent.
